# Reference: article PMC8384837, “Expanding the binding specificity for RNA recognition by a PUF domain”
# Columns and labels:
# Test in all cases: yeast three-hybrid, YBZ-1, SC-Leu-His + 0.5 mM 3-AT, 4 days
# Conditions in all cases: tags: N-Gal4 AD-HA kept; label: inside an RPR1-promoter hybrid RNA with tandem MS2 sites; ssRNA
# PUM1 PUF domain R5-CHG = PUM1 PUF domain R5-CHG (Homo sapiens, UniProt Q14671 828-1176, R1008H;Q1011G)
# Summary of the method: (§1)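 Matching RNA elements and Pumilio-1 PUF domain libraries, randomized at the three base-contacting residues of every repeat, were co-expressed from a centromeric plasmid in strain YBZ-1 (LexA–MS2 coat fusion, HIS3 reporter). The repeat regions were PCR-amplified and Illumina-sequenced from cells grown four days on SC-Leu (input) or SC-Leu-His + 0.5 mM 3-AT (selection). The interaction score is the log change in variant frequency from input to selection. It is computed in log2, with a pseudocount of 1 for absent variants.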
# PUM1 PUF domain R5-RQS = PUM1 PUF domain R5-RQS (Homo sapiens, UniProt Q14671 828-1176, C1007R;R1008Q;Q1011S)
# Summary of the method: as §1
# PUM1 PUF domain R5-RRL = PUM1 PUF domain R5-RRL (Homo sapiens, UniProt Q14671 828-1176, C1007R;Q1011L)
# Summary of the method: as §1
# PUM1 PUF domain R1-GLR = PUM1 PUF domain R1-GLR (Homo sapiens, UniProt Q14671 828-1176, S863G;R864L;Q867R)
# Summary of the method: as §1
# PUM1 PUF domain R4-WGC = PUM1 PUF domain R4-WGC (Homo sapiens, UniProt Q14671 828-1176, N971W;H972G;Q975C)
# Summary of the method: as §1
# PUM1 PUF domain R4-VSI = PUM1 PUF domain R4-VSI (Homo sapiens, UniProt Q14671 828-1176, N971V;H972S;Q975I)
# Summary of the method: as §1
# PUM1 PUF domain R8-RFV = PUM1 PUF domain R8-RFV (Homo sapiens, UniProt Q14671 828-1176, N1122R;Y1123F;Q1126V)
# Summary of the method: as §1
# PUM1 PUF domain R3-IWA = PUM1 PUF domain R3-IWA (Homo sapiens, UniProt Q14671 828-1176, C935I;R936W;Q939A)
# Summary of the method: as §1
# Sequence of PUM1 PUF domain R5-RQS (Q14671 828-1176 C1007R/R1008Q/Q1011S): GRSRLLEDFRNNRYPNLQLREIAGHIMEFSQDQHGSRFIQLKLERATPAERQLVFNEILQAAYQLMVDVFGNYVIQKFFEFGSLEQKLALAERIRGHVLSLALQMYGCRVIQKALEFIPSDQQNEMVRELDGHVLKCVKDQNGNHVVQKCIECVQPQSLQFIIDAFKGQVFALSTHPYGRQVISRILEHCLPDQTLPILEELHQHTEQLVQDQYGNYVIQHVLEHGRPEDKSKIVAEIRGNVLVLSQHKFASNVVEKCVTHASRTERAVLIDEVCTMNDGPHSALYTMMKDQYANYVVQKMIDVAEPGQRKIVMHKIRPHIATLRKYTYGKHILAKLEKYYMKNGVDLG
# Sequence of PUM1 PUF domain R5-CHG (Q14671 828-1176 R1008H/Q1011G): as the sequence (Q14671 828-1176 C1007R/R1008Q/Q1011S) above, with R180C, Q181H, S184G counted along it
# Sequence of PUM1 PUF domain R5-RRL (Q14671 828-1176 C1007R/Q1011L): as the sequence (Q14671 828-1176 C1007R/R1008Q/Q1011S) above, with Q181R, S184L counted along it
# Sequence of PUM1 PUF domain R1-GLR (Q14671 828-1176 S863G/R864L/Q867R): as the sequence (Q14671 828-1176 C1007R/R1008Q/Q1011S) above, with S36G, R37L, Q40R, R180C, Q181R, S184Q counted along it
# Sequence of PUM1 PUF domain R8-RFV (Q14671 828-1176 N1122R/Y1123F/Q1126V): as the sequence (Q14671 828-1176 C1007R/R1008Q/Q1011S) above, with R180C, Q181R, S184Q, N295R, Y296F, Q299V counted along it
# Sequence of PUM1 PUF domain R3-IWA (Q14671 828-1176 C935I/R936W/Q939A): as the sequence (Q14671 828-1176 C1007R/R1008Q/Q1011S) above, with C108I, R109W, Q112A, R180C, Q181R, S184Q counted along it
# Sequence of PUM1 PUF domain R4-WGC (Q14671 828-1176 N971W/H972G/Q975C): as the sequence (Q14671 828-1176 C1007R/R1008Q/Q1011S) above, with N144W, H145G, Q148C, R180C, Q181R, S184Q counted along it
# Sequence of PUM1 PUF domain R4-VSI (Q14671 828-1176 N971V/H972S/Q975I): as the sequence (Q14671 828-1176 C1007R/R1008Q/Q1011S) above, with N144V, H145S, Q148I, R180C, Q181R, S184Q counted along it
sequence,measurement,setting,value
GGCUAGAACUAGUGGAUCCCCCGGCGCCCGGCGGCUCGAGCCCGGGUAAGUGUCAAUAGUCUGCAUGCCGCCGGGCGCCAUGCCUGCAGGUCGACUCUAGAAAACAUG,binding signal,PUM1 PUF domain R5-CHG,1.6 log2 enrichment (interaction score)
same,binding signal,PUM1 PUF domain R5-RQS,4.99 log2 enrichment (interaction score)
same,binding signal,PUM1 PUF domain R5-RRL,3.98 log2 enrichment (interaction score)
GGCUAGAACUAGUGGAUCCCCCGGCGCCCGGCGGCUCGAGCCCGGGUAAGUGUAAAUUGUCUGCAUGCCGCCGGGCGCCAUGCCUGCAGGUCGACUCUAGAAAACAUG,binding signal,PUM1 PUF domain R1-GLR,2.9 log2 enrichment (interaction score)
GGCUAGAACUAGUGGAUCCCCCGGCGCCCGGCGGCUCGAGCCCGGGUAAGUGUACAUAGUCUGCAUGCCGCCGGGCGCCAUGCCUGCAGGUCGACUCUAGAAAACAUG,binding signal,PUM1 PUF domain R4-WGC,1.65 log2 enrichment (interaction score)
GGCUAGAACUAGUGGAUCCCCCGGCGCCCGGCGGCUCGAGCCCGGGUAAGUGUAAAUAGUCUGCAUGCCGCCGGGCGCCAUGCCUGCAGGUCGACUCUAGAAAACAUG,binding signal,PUM1 PUF domain R5-CHG,3.32 log2 enrichment (interaction score)
same,binding signal,PUM1 PUF domain R4-VSI,2.13 log2 enrichment (interaction score)
same,binding signal,PUM1 PUF domain R5-RQS,1.32 log2 enrichment (interaction score)
same,binding signal,PUM1 PUF domain R4-WGC,2.66 log2 enrichment (interaction score)
same,binding signal,PUM1 PUF domain R5-RRL,1.79 log2 enrichment (interaction score)
same,binding signal,PUM1 PUF domain R8-RFV,6.16 log2 enrichment (interaction score)
same,binding signal,PUM1 PUF domain R3-IWA,5.07 log2 enrichment (interaction score)
GGCUAGAACUAGUGGAUCCCCCGGCGCCCGGCGGCUCGAGCCCGGGUAAGCGUAAAUAGUCUGCAUGCCGCCGGGCGCCAUGCCUGCAGGUCGACUCUAGAAAACAUG,binding signal,PUM1 PUF domain R8-RFV,6.22 log2 enrichment (interaction score)
GGCUAGAACUAGUGGAUCCCCCGGCGCCCGGCGGCUCGAGCCCGGGUAAGUGUAAAUCGUCUGCAUGCCGCCGGGCGCCAUGCCUGCAGGUCGACUCUAGAAAACAUG,binding signal,PUM1 PUF domain R1-GLR,3.78 log2 enrichment (interaction score)
GGCUAGAACUAGUGGAUCCCCCGGCGCCCGGCGGCUCGAGCCCGGGUAAGUGUUAAUAGUCUGCAUGCCGCCGGGCGCCAUGCCUGCAGGUCGACUCUAGAAAACAUG,binding signal,PUM1 PUF domain R5-CHG,3.47 log2 enrichment (interaction score)
same,binding signal,PUM1 PUF domain R5-RQS,5.24 log2 enrichment (interaction score)
same,binding signal,PUM1 PUF domain R5-RRL,4.45 log2 enrichment (interaction score)
GGCUAGAACUAGUGGAUCCCCCGGCGCCCGGCGGCUCGAGCCCGGGUAAGUGUAAGUAGUCUGCAUGCCGCCGGGCGCCAUGCCUGCAGGUCGACUCUAGAAAACAUG,binding signal,PUM1 PUF domain R3-IWA,5.56 log2 enrichment (interaction score)
